# Test results reported in paper PMC8384837, “Expanding the binding specificity for RNA recognition by a PUF domain”.
# Changes are numbered by the printed parent chain.
# Experiments:
# Assay in all cases: yeast three-hybrid, YBZ-1, SC-Leu-His + 0.5 mM 3-AT, 4 days
# Details in all cases: tags: N-Gal4 AD-HA kept; label: inside an RPR1-promoter hybrid RNA with tandem MS2 sites; ssRNA
# PUM1 PUF domain R5-ERL = PUM1 PUF domain R5-ERL (Homo sapiens, UniProt Q14671 828-1176, C1007E;Q1011L)
# How it was run: (§1)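 Repeat regions from input (SC-Leu) and selection (SC-Leu-His + 0.5 mM 3-AT) plates were PCR-amplified and Illumina-sequenced after four days of growth. The cells were strain YBZ-1 with a LexA–MS2 coat fusion and a HIS3 reporter, co-expressing Pumilio-1 PUF domain libraries and matching RNA elements from a centromeric plasmid. The interaction score is the log change in variant frequency from input to selection, taken in log2 with a pseudocount of 1 for absent variants.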
# PUM1 PUF domain R5-KNW = PUM1 PUF domain R5-KNW (Homo sapiens, UniProt Q14671 828-1176, C1007K;R1008N;Q1011W)
# How it was run: as §1
# PUM1 PUF domain R5-RGM = PUM1 PUF domain R5-RGM (Homo sapiens, UniProt Q14671 828-1176, C1007R;R1008G;Q1011M)
# How it was run: as §1
# PUM1 PUF domain R5-KMW = PUM1 PUF domain R5-KMW (Homo sapiens, UniProt Q14671 828-1176, C1007K;R1008M;Q1011W)
# How it was run: as §1
# PUM1 PUF domain R5-KTV = PUM1 PUF domain R5-KTV (Homo sapiens, UniProt Q14671 828-1176, C1007K;R1008T;Q1011V)
# How it was run: as §1
# PUM1 PUF domain R4-PWV = PUM1 PUF domain R4-PWV (Homo sapiens, UniProt Q14671 828-1176, N971P;H972W;Q975V)
# How it was run: as §1
# PUM1 PUF domain R4-APG = PUM1 PUF domain R4-APG (Homo sapiens, UniProt Q14671 828-1176, N971A;H972P;Q975G)
# How it was run: as §1
# PUM1 PUF domain R3-WFE = PUM1 PUF domain R3-WFE (Homo sapiens, UniProt Q14671 828-1176, C935W;R936F;Q939E)
# How it was run: as §1
# PUM1 PUF domain R3-QRG = PUM1 PUF domain R3-QRG (Homo sapiens, UniProt Q14671 828-1176, C935Q;Q939G)
# How it was run: as §1
# PUM1 PUF domain R3-TTE = PUM1 PUF domain R3-TTE (Homo sapiens, UniProt Q14671 828-1176, C935T;R936T;Q939E)
# How it was run: as §1
# PUM1 PUF domain R3-RSL = PUM1 PUF domain R3-RSL (Homo sapiens, UniProt Q14671 828-1176, C935R;R936S;Q939L)
# How it was run: as §1
# PUM1 PUF domain R3-RAD = PUM1 PUF domain R3-RAD (Homo sapiens, UniProt Q14671 828-1176, C935R;R936A;Q939D)
# How it was run: as §1
# PUM1 PUF domain R3-FYA = PUM1 PUF domain R3-FYA (Homo sapiens, UniProt Q14671 828-1176, C935F;R936Y;Q939A)
# How it was run: as §1
# PUM1 PUF domain R7-RGQ = PUM1 PUF domain R7-RGQ (Homo sapiens, UniProt Q14671 828-1176, S1079R;N1080G;E1083Q)
# How it was run: as §1
# PUM1 PUF domain R7-KHR = PUM1 PUF domain R7-KHR (Homo sapiens, UniProt Q14671 828-1176, S1079K;N1080H;E1083R)
# How it was run: as §1
# PUM1 PUF domain R6-FRI = biological target: T1, PUM1 PUF domain R6-FRI (Homo sapiens, UniProt Q14671 828-1176, N1043F;Y1044R;Q1047I)
# T1 sequence: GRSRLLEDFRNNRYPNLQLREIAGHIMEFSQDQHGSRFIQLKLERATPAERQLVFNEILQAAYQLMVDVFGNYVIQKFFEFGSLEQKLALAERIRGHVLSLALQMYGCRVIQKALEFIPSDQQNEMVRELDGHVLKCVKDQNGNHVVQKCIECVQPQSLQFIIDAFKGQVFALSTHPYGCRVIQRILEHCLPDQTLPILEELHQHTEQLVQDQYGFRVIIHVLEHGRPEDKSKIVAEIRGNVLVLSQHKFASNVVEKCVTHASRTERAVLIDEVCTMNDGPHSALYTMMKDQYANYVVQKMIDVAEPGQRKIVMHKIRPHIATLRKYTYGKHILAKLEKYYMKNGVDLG
# How it was run: as §1
# PUM1 PUF domain R4-ALY = PUM1 PUF domain R4-ALY (Homo sapiens, UniProt Q14671 828-1176, N971A;H972L;Q975Y)
# How it was run: as §1
# PUM1 PUF domain R6-LWM = biological target: T2, PUM1 PUF domain R6-LWM (Homo sapiens, UniProt Q14671 828-1176, N1043L;Y1044W;Q1047M)
# T2 sequence: T1 sequence with F216L, R217W, I220M
# How it was run: as §1
# PUM1 PUF domain R6-NHW = biological target: T3, PUM1 PUF domain R6-NHW (Homo sapiens, UniProt Q14671 828-1176, Y1044H;Q1047W)
# T3 sequence: T1 sequence with F216N, R217H, I220W
# How it was run: as §1
# PUM1 PUF domain R8-RHM = PUM1 PUF domain R8-RHM (Homo sapiens, UniProt Q14671 828-1176, N1122R;Y1123H;Q1126M)
# How it was run: as §1
sequence,measurement,setting,value
GGCUAGAACUAGUGGAUCCCCCGGCGCCCGGCGGCUCGAGCCCGGGUAAGUGUGAAUAGUCUGCAUGCCGCCGGGCGCCAUGCCUGCAGGUCGACUCUAGAAAACAUG,binding signal,PUM1 PUF domain R5-ERL,1.92 log2 enrichment (interaction score)
GGCUAGAACUAGUGGAUCCCCCGGCGCCCGGCGGCUCGAGCCCGGGUAAGUGUUAAUAGUCUGCAUGCCGCCGGGCGCCAUGCCUGCAGGUCGACUCUAGAAAACAUG,binding signal,PUM1 PUF domain R5-KNW,2.79 log2 enrichment (interaction score)
same,binding signal,PUM1 PUF domain R5-RGM,3.6 log2 enrichment (interaction score)
GGCUAGAACUAGUGGAUCCCCCGGCGCCCGGCGGCUCGAGCCCGGGUAAGUGUCAAUAGUCUGCAUGCCGCCGGGCGCCAUGCCUGCAGGUCGACUCUAGAAAACAUG,binding signal,PUM1 PUF domain R5-KMW,3.19 log2 enrichment (interaction score)
same,binding signal,PUM1 PUF domain R5-KTV,2.38 log2 enrichment (interaction score)
same,binding signal,PUM1 PUF domain R5-ERL,3.87 log2 enrichment (interaction score)
same,binding signal,PUM1 PUF domain R5-RGM,2.26 log2 enrichment (interaction score)
GGCUAGAACUAGUGGAUCCCCCGGCGCCCGGCGGCUCGAGCCCGGGUAAGUGUAUAUAGUCUGCAUGCCGCCGGGCGCCAUGCCUGCAGGUCGACUCUAGAAAACAUG,binding signal,PUM1 PUF domain R4-PWV,6.68 log2 enrichment (interaction score)
same,binding signal,PUM1 PUF domain R4-APG,4.91 log2 enrichment (interaction score)
GGCUAGAACUAGUGGAUCCCCCGGCGCCCGGCGGCUCGAGCCCGGGUAAGUGUAAGUAGUCUGCAUGCCGCCGGGCGCCAUGCCUGCAGGUCGACUCUAGAAAACAUG,binding signal,PUM1 PUF domain R3-WFE,3.04 log2 enrichment (interaction score)
same,binding signal,PUM1 PUF domain R3-QRG,3.07 log2 enrichment (interaction score)
same,binding signal,PUM1 PUF domain R3-TTE,5.3 log2 enrichment (interaction score)
GGCUAGAACUAGUGGAUCCCCCGGCGCCCGGCGGCUCGAGCCCGGGUAAGUGUAAUUAGUCUGCAUGCCGCCGGGCGCCAUGCCUGCAGGUCGACUCUAGAAAACAUG,binding signal,PUM1 PUF domain R3-RSL,2.55 log2 enrichment (interaction score)
same,binding signal,PUM1 PUF domain R3-QRG,2.4 log2 enrichment (interaction score)
same,binding signal,PUM1 PUF domain R3-RAD,4.21 log2 enrichment (interaction score)
same,binding signal,PUM1 PUF domain R3-FYA,4.01 log2 enrichment (interaction score)
GGCUAGAACUAGUGGAUCCCCCGGCGCCCGGCGGCUCGAGCCCGGGUAAGUCUAAAUAGUCUGCAUGCCGCCGGGCGCCAUGCCUGCAGGUCGACUCUAGAAAACAUG,binding signal,PUM1 PUF domain R7-RGQ,4.22 log2 enrichment (interaction score)
same,binding signal,PUM1 PUF domain R7-KHR,5.64 log2 enrichment (interaction score)
GGCUAGAACUAGUGGAUCCCCCGGCGCCCGGCGGCUCGAGCCCGGGUAAGUGUACAUAGUCUGCAUGCCGCCGGGCGCCAUGCCUGCAGGUCGACUCUAGAAAACAUG,binding signal,PUM1 PUF domain R4-PWV,5.39 log2 enrichment (interaction score)
same,binding signal,PUM1 PUF domain R4-APG,0.78 log2 enrichment (interaction score)
GGCUAGAACUAGUGGAUCCCCCGGCGCCCGGCGGCUCGAGCCCGGGUAAGUGUAAAUAGUCUGCAUGCCGCCGGGCGCCAUGCCUGCAGGUCGACUCUAGAAAACAUG,binding signal,PUM1 PUF domain R5-KMW,1.25 log2 enrichment (interaction score)
same,binding signal,PUM1 PUF domain R6-FRI,3.38 log2 enrichment (interaction score)
same,binding signal,PUM1 PUF domain R4-ALY,3.56 log2 enrichment (interaction score)
same,binding signal,PUM1 PUF domain R5-ERL,5.49 log2 enrichment (interaction score)
same,binding signal,PUM1 PUF domain R6-LWM,4.73 log2 enrichment (interaction score)
same,binding signal,PUM1 PUF domain R6-NHW,2.25 log2 enrichment (interaction score)
same,binding signal,PUM1 PUF domain R4-PWV,6 log2 enrichment (interaction score)
same,binding signal,PUM1 PUF domain R4-APG,4.82 log2 enrichment (interaction score)
same,binding signal,PUM1 PUF domain R8-RHM,4.13 log2 enrichment (interaction score)
